High-throughput results deposited in PubChem BioAssay by several laboratories.
Only some compounds are listed: those with a hit (about 2.2% of all), similar ones and a draw of the others.
HUVEC tox IL1B: HUVEC cytotoxicity counter-screen, IL-1B stimulated. HUVEC cell count loss, Hoechst imaging. cell count reduction, % at 2 µM. 0.41% of 94,000 active. AID 845;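 active = cell count reduction more than 3 SD above the screen-wide mean, cut at about 70% in these data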
NFkB transloc inh: blocks IL-1B driven NFkB nuclear translocation in HUVEC cells; HUVEC IL-1B NFkB p65 nuclear translocation imaging; inhibition, % at 2 µM; 0.43% of 94,000 active;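 active = inhibition above about 30% together with a positive call from visual inspection of the well image, limit read from the data; inconclusive = inhibition above a set limit but visual check negative; inactive = inhibition not above a set limit, visual check negative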;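 note: nuclear over cytoplasmic p65 intensity ratio measured by imaging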
PLK1 PBD inh: inhibitors of human Plk1 polo box domain binding | inhibition, %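 (tested at about 20 µM)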 | AID 693 | 0.13% of 97,000 active | P53350 | Plk1 PBD phosphopeptide binding, fluorescence polarization; in the data active = inhibition above about 34%, passing the limit was not always enough
NFkB transloc pot: enhances IL-1B driven NFkB nuclear translocation. HUVEC IL-1B NFkB p65 nuclear translocation imaging. activation, % at 2 µM. 0.3% of 94,000 active;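 active = activation above 40%, about the mean plus 3 SD, also judged a hit on visual image review; inconclusive = activation above 40% but not a hit on visual review; inactive = activation not above 40% and no visual hit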;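 note: percent activation is computed from the nuclear over cytoplasmic p65 intensity ratio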
PTK2B oligo ant: Pyk2 (human) oligomerization antagonism. Q14289. Q293 cells, Pyk2 FERM NanoBiT luminescence; stronger effect = lower value. z-score (the deposit names both 25 µM and 10 µM). 0.83% of 99,000 active. AID 1347419;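 active = Z-score of -3 or lower, scaled per plate to the spread of control and sample wells; inactive = z-score above -3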;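 note: negative z-score means lost luminescence so less FERM oligomerization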
Target sequence (Q14289 whole entry, looked up): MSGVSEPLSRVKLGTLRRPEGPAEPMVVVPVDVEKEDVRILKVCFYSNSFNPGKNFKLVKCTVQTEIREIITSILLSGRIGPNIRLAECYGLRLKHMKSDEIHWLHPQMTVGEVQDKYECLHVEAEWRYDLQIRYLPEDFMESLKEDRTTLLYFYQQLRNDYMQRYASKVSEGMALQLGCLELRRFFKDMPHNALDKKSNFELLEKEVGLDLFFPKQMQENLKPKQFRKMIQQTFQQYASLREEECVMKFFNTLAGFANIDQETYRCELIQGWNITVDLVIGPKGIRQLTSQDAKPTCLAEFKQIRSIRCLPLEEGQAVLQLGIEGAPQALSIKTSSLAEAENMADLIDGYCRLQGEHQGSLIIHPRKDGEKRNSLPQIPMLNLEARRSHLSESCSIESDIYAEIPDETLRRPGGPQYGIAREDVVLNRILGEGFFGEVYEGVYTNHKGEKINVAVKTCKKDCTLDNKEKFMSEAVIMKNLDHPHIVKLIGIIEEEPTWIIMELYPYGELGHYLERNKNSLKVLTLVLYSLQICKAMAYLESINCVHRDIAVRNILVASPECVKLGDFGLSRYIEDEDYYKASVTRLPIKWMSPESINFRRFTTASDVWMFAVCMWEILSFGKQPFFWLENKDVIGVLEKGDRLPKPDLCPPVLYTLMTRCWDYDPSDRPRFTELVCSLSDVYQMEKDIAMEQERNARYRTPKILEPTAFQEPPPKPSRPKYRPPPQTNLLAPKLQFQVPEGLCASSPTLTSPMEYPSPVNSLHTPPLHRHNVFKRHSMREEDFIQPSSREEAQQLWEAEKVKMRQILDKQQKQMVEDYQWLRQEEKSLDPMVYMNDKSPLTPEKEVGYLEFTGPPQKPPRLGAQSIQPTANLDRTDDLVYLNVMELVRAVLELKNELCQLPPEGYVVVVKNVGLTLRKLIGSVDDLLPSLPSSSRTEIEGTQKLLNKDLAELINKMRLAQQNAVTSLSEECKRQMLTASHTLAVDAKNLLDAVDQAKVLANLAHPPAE
PLK1 inh: PLK1 (human) kinase inhibition; P53350; recombinant PLK1 kinase, TR-FRET peptide phosphorylation; inhibition, % at 10 µM; 0.53% of 97,000 active; AID 619;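 active = inhibition of 50% or more in the single-concentration screen; inactive = inhibition below 50%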
Hits are given with their value; 0 = inactive; ? = inconclusive; - = not tested or not shown.

SMILES	HUVEC tox IL1B	NFkB transloc inh	PLK1 PBD inh	NFkB transloc pot	PTK2B oligo ant	PLK1 inh
O=C(CCN1C(=O)c2ccccc2S1(=O)=O)Nc1nc2c(s1)CCCC2	0	0	0	0	0	0
COc1ccc(C(=O)N2CC3(CC(c4ccc(Cl)cc4)=NO3)C[C@H]2C(=O)NCC(N)=O)cc1 (some centres not stated)	0	0	0	0	-	0
CC1CC(N(C(=O)c2ccccc2Cl)c2ccccc2)c2ccccc2N1 (configuration not stated)	0	0	0	0	-3.6	0
COCc1cc(C)c2c(N)c(C#N)sc2n1	0	31	0	0	0	0
COc1ccc(/C=C\C(=O)c2c(O)ccc3c(C)cc(=O)oc23)cc1OC	0	0	0	0	0	0
CN(C)c1nc(N)nc(/C(C#N)=C/C2CC3C=CC2C3)n1 (configuration not stated)	0	0	0	41.7	0	0
COc1ccc(-n2c(SC)nnc2-c2c[nH]c3ccccc23)cc1	-	-	0	-	-	54.8
COc1ccc(NS(=O)(=O)c2ccc3oc(SC4CCOC4=O)nc3c2)cc1 (configuration not stated)	0	0	0	0	0	0
CCCCn1c(=O)nc2n(-c3ccccc3)c3ccccc3cc-2c1=O	0	0	0	91.8	0	0
CCCn1nnc(NC(=O)c2cccc(OCc3ccccc3)c2)n1	0	0	0	0	0	0
CC(C)(C)C(=O)Nc1nnc(CSCc2ccccc2F)s1	0	0	0	0	0	0
CCN(CC)c1ccc(C(=O)OCc2cc(=O)oc3cc(O)ccc23)cc1	0	0	0	0	-3.1	0
O=C(NCCCN1CCCC1=O)c1cccc(C(F)(F)F)c1	0	0	0	0	0	0
O=C(N/N=C/C(Br)=C/c1ccccc1)c1n[nH]c2c1CCC2	0	40.2	0	0	0	0
C=CCn1c(=O)c2c3c(sc2n2c(Nc4ccc(OC)cc4)nnc12)CCCC3	0	0	0	0	0	0
COc1ccc(-n2nc(C(=O)c3cccs3)cc(-c3nc4ccccc4[nH]3)c2=N)cc1	0	0	0	0	-3.3	0
CCCSc1nsc(NC(=O)C(c2ccccc2)c2ccccc2)n1	0	0	0	0	-3.1	0
CCOc1cc(Br)ccc1S(=O)(=O)NCc1ccccc1	0	0	0	0	0	0
O=C1CC(c2ccc(F)cc2)Cc2nc(N3CCN(c4ccccc4)CC3)ncc21 (configuration not stated)	0	0	0	0	0	0
CCn1c(SC(C)C(=O)OC)nnc1-c1c[nH]c2ccccc12 (configuration not stated)	-	-	0	-	-	64.5
O=C(OCC#CCSc1nnc(-c2ccncc2)o1)c1cccs1	0	0	0	0	0	54
CN1CC=C2C(C#N)=C(N)C(C#N)(C#N)C(c3ccsc3)C2C1 (configuration not stated)	0	0	0	0	0	0
CCOCC(=O)Nc1nnc(SCCOC)s1	0	0	0	0	0	51.5
CCOC(=O)C1CCN(C(=O)c2cccnc2Cl)CC1	0	0	0	0	0	0
CCCCN1C2CCCC1CC(NC(=O)C1CCCCC1)C2 (configuration not stated)	0	0	0	0	0	0
SMILES	HUVEC tox IL1B	NFkB transloc inh	PLK1 PBD inh	NFkB transloc pot	PTK2B oligo ant	PLK1 inh
CC12CCC(C(=O)N(CC(O)CN3CCCCC3)C1=O)C2(C)C (configuration not stated)	0	0	0	0	0	0
Cc1nc(-c2cccnc2)sc1C(=O)Nc1ccc(Cl)cc1	0	0	0	0	0	0
COc1cc(S(=O)(=O)NCc2ccccn2)c(OC)cc1Cl	0	0	0	0	0	0
O=C(NCc1ccco1)C(c1ccco1)N(Cc1cccs1)C(=O)Cn1nnc2ccccc21 (configuration not stated)	0	0	0	0	-3.8	0
COc1cc(C2c3c(-c4cc(Cl)c(C)cc4O)n[nH]c3C(=O)N2Cc2cccnc2)ccc1O (configuration not stated)	0	0	0	0	-4.8	0
COc1ccc(OC)c(C2C3=C(CCCC3=O)Nc3c2c(=O)n(C)c(=O)n3C)c1 (configuration not stated)	86.5	0	0	0	0	0
C=CCN(CC=C)CC(=O)Nc1ccc(S(N)(=O)=O)cc1	0	42	0	0	0	0
Cc1ccc(C)c(N2CCN(S(=O)(=O)c3ccc4c(c3)OCCO4)CC2)c1	0	0	0	0	-3.9	0
CCCNC(=O)NC(=O)CSc1nc2cc(C(=O)OC)ccc2c(=O)n1-c1ccccc1	0	0	0	0	-3.1	0
CCSc1nc2ccccc2n1C(=O)/C=C\c1ccc(OC)c(OC)c1	0	90	0	0	0	0
COc1ccc(C2=NOC(C(=O)NCCCN3CCOCC3)C2)cc1 (configuration not stated)	0	0	0	46.8	0	0
COc1ccc(/C=N/c2oc(-c3ccccc3)cc2C#N)cc1OC	0	0	0	0	0	0
CCc1nc2ccccc2c(C(=O)OCC(=O)Nc2cccc(S(=O)(=O)N3CCOCC3)c2)c1C	0	0	0	0	-4.7	0
COc1ccc(OC)c(-n2c(-c3cccc(O)c3)n[nH]c2=S)c1	0	0	0	0	0	0
CCn1nc(C)c(NS(=O)(=O)c2ccccc2)c1C	0	0	0	0	0	0
COc1ccc(-c2cn3c(C)c(C(=O)Nc4ccncc4)sc3n2)cc1	0	0	0	0	-	0
COc1ccnc(Oc2ccccc2)c1C(=O)N/C=N/OCc1ccc(F)cc1Cl	95	0	0	0	0	0
CCc1nc2ccccc2c(C(=O)OCC(=O)Nc2ccc(S(=O)(=O)N3CCOCC3)cc2)c1C	-	-	-	-	-4.4	-
COc1ccc(N(CC(=O)Nc2ccc(C)c(C)c2)S(=O)(=O)c2c(C)n[nH]c2C)cc1	0	0	0	?	-3.28	0
CN1CC=C2C(C#N)=C(N)C(C#N)(C#N)[C@H](c3cccc(Cl)c3)C2C1 (some centres not stated)	0	34	0	0	0	0
Cc1ccc(C(=O)Nc2ccon2)cc1S(=O)(=O)N1CCCC1	0	0	0	0	0	0
O=C(C1CCCN(S(=O)(=O)c2ccc(Br)s2)C1)N1CCCCCC1 (configuration not stated)	0	32.8	0	0	0	0
O=C1C(=O)N(CCN2CCCCC2)c2ccccc21	0	0	0	0	0	53
Cn1c(=NC(=O)C2CC2)sc2cccc(F)c21	-	-	0	-	-	67
O=c1c2c3c(sc2n2c(=S)[nH]nc2n1Cc1ccccc1)CN(Cc1ccccc1)CC3	0	0	0	0	-	0
COc1cccc(/C=C/C(=O)Nc2ccc(OC)nc2)c1	-	-	-	-	0	-
CCOc1ccc2nc(NC(=O)c3ccc(S(=O)(=O)N4CCOCC4)cc3)sc2c1	0	0	0	0	0	0
Cn1ncc(Br)c1C(=O)Nc1ccc(F)cc1F	87.8	98.1	0	0	0	0
Cc1ccc(Cl)cc1N1CCN(S(=O)(=O)c2ccc3c(c2)OCCO3)CC1	0	0	0	0	-4.2	0
